Reference: PubChem BioAssay (NCI)
About 83,000 compounds went through this panel and 20% of them were active in at least one assay; those are over-represented in the sample as a whole.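 Note: values are percent growth. 100 is the growth of untreated cells, values between 100 and 0 indicate rising inhibition; between -100 and 0 indicates cell death.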 A number with no mark means an inactive call. Activity calls are given as the source filed them. Rule for the calls: active = growth percent below 10; inactive = the rest.

Assays:
Test in all cases: NCI-60 one-dose screen, 48 h (100 = growth as untreated, 0 = no growth, -100 = all killed)
Details in all cases: 10 µM unless noted
SK-MEL-2 melanoma = test system: SK-MEL-2 melanoma
EKVX NSCLC = test system: EKVX NSCLC
SN12C renal = test system: SN12C renal
UO-31 renal = test system: UO-31 renal
TK-10 renal = test system: TK-10 renal
ACHN renal = test system: ACHN renal
CAKI-1 renal = test system: CAKI-1 renal
CCRF-CEM leukemia = test system: CCRF-CEM leukemia
MOLT-4 leukemia = test system: MOLT-4 leukemia
A498 renal = test system: A498 renal

Compound	growth (SK-MEL-2 melanoma)	growth (EKVX NSCLC)	growth (SN12C renal)	growth (UO-31 renal)	growth (TK-10 renal)	growth (ACHN renal)	growth (CAKI-1 renal)	growth (CCRF-CEM leukemia)	growth (MOLT-4 leukemia)	growth (A498 renal)
CCn1c(Sc2nnc(Nc3ccccc3)s2)nc2c1c(=O)n(C)c(=O)n2C	130%	86.5%	96.4%	73%	146%	91%	93.9%	117%	110%	–
CCCCN1CCN(c2ccc3nc(-c4ccc5nc(-c6ccc(OCC)c(OCC)c6)[nH]c5c4)[nH]c3c2)CC1	13.1%	24.6%	18.8%	74.4%	57%	12.7%	27.7%	-0.368% (active)	-0.133% (active)	–
O=C(c1ccccc1)c1ccc(N2C(=O)C3C4c5ccccc5C(/C=C/C(=O)c5ccccn5)(c5ccccc54)C3C2=O)cc1 (centres undefined)	74.7%	27.9%	11.3%	-37.4% (active)	20.1%	-25.4% (active)	49.3%	11.1%	16%	–
Cc1ccc(S(=O)(=O)N(CC[C@@H]2C[C@H]2c2cc3ccccc3o2)C(=O)NC2CCCCC2)cc1	101%	101%	100%	75.9%	106%	96.9%	80.1%	118%	94.7%	–
COc1ccc(OC)c(C(=O)Nc2cccc(-c3cc(=O)c4ccccc4o3)c2)c1	98.2%	90.5%	82.6%	95.2%	88%	84.7%	79.4%	86.5%	86.3%	–
CCn1nc(C#Cc2c(C)ccc3c(Nc4ccc(Cl)cc4)nccc23)c2c(N)ncnc21	-50.8% (active)	36.6%	15.6%	8.45% (active)	16.8%	8.02% (active)	18.8%	–	20.9%	–
COc1cc(C2CC(c3ccc(Nc4nc(Nc5ccc(F)cc5)nc(Nc5ccc(Cl)cc5)n4)cc3)=NN2C(C)=O)cc(OC)c1OC (centres undefined)	66%	202%	80.8%	53.6%	60.7%	77.5%	–	27.6%	4.27% (active)	78.4%
CCOC(=O)N1CCc2c(sc3c2C(=O)N[C@H](c2ccc(OC)cc2)N3)C1	96.5%	101%	85.4%	87.6%	109%	103%	–	95.9%	99.7%	96.4%
O=C(/C=C/C12c3ccccc3C(c3ccccc31)C1C(=O)N(c3ccccc3)C(=O)C12)c1ccccc1 (centres undefined)	24.5%	8.88% (active)	15%	-77.5% (active)	20.8%	-15% (active)	45.8%	9.95% (active)	11%	–
CC(C)OC(=O)NNC(=O)c1ccncc1	84.4%	106%	100%	77.8%	103%	96%	94.4%	132%	102%	–
CN(C)c1ccc(/C=N/NC(=O)COc2cc(=O)n(C)c3ccccc23)cc1	111%	103%	99.5%	71.7%	119%	90.6%	83.7%	106%	104%	–
CC(=O)C(C(C)=O)c1nc2sc3cc(Cl)ccc3n2c(=N)c1C#N	86.8%	70.7%	90%	58.4%	117%	84%	85.7%	91.9%	67%	–
NS(=O)(=O)c1cnccc1-n1ccc(=O)c(S(N)(=O)=O)c1	81.1%	90.3%	92.6%	68.6%	83.8%	93.6%	–	88.5%	76.9%	85.4%
O=c1cc(-c2ccc(OCc3ccccc3)cc2)oc2c(I)c(OCc3ccccc3)cc(OCc3ccccc3)c12	113%	109%	101%	80%	96.5%	98.5%	84.2%	97.8%	113%	–
Cc1ccc(NSc2ccccc2[N+](=O)[O-])cc1	23.5%	50.1%	40.3%	33.1%	51.7%	50.4%	34.2%	12.4%	29.5%	–
N#C/C(=C\c1ccc(Br)cc1)n1nnc2cc(Cl)c(Cl)cc21	33.9%	59.6%	35%	35.1%	59.6%	41%	21.9%	8.21% (active)	6.13% (active)	–
COc1cc(/C=C/C(=O)c2ccc(Nc3nc(Nc4ccccc4)nc(Nc4ccc(Cl)cc4)n3)cc2)cc(OC)c1OC	82%	52.8%	69%	50.6%	74.7%	66.1%	66.4%	18.5%	25.5%	–
Nc1ccc(-c2cc3c(Nc4ccc(OCc5cccc(F)c5)c(Cl)c4)ncnc3s2)cc1	25.3%	21.5%	48.4%	19.6%	32.5%	29.6%	–	24%	30%	39.3%
CC(C)n1nc(C#Cc2cccc(O)c2)c2c(N)ncnc21	-76.9% (active)	-27.1% (active)	-44.3% (active)	-63.4% (active)	-87.4% (active)	-47.3% (active)	-66.8% (active)	–	-36.1% (active)	–
COc1ccc(/C=C(\C#N)n2nnc3ccccc32)cc1	38.5%	24.1%	18.9%	33.2%	44%	23%	25%	18.8%	18.7%	–
N#C/C(=C\c1ccc2c(c1)OCO2)n1nnc2ccccc21	21.6%	23%	14.1%	11.9%	28.3%	22.9%	17.7%	–	16.4%	–
O=C1Nc2ccc(Cl)cc2/C1=N/N=C/c1c[nH]c2ccccc12	66.3%	22.6%	80.5%	40.9%	75.8%	49.8%	28.9%	–	92.1%	–
CN1C(=O)CCC(N2C(=O)c3cccc(NCCOCCOCCNC(=O)c4cc5c(o4)C(=O)c4ccccc4C5=O)c3C2=O)C1=O (centres undefined)	6.39% (active)	9.9% (active)	-86.2% (active)	-52.6% (active)	32.4%	8.82% (active)	-0.721% (active)	–	11.1%	–
CCOC(=O)c1cnn2c(-c3ccc(Cl)cc3)nc(NCc3ccccc3)nc12	91%	68.7%	31.2%	59.9%	71.3%	13.7%	–	66.9%	64.9%	31.5%
CCCCCCCCn1cc(C2=C(c3coc4ccc(OC)cc34)C(=O)NC2=O)c2ccccc21	107%	102%	102%	85.7%	97.6%	103%	99.7%	–	125%	–
COc1cc(-c2ccc(-c3ccc(C(=N)N)nc3)s2)cc(OC)c1OC	89.3%	89.9%	66.6%	70.5%	102%	47.1%	95.9%	10.9%	23.8%	–
NS(=O)(=O)Oc1ccc(NC(=O)C23CC4CC(CC(C4)C2)C3)cc1Cl	99.9%	93%	90.6%	63.4%	100%	96.1%	89%	73.6%	82.3%	–
CCCCCCCCCCCCCCCCCC1=NCCN1C(=O)OCCO	76.8%	83.4%	32.7%	29.5%	-65.4% (active)	38.4%	–	-2.98% (active)	8.42% (active)	89.1%
O=[N+]([O-])c1ccc(-c2cc3c(Nc4ccc(OCc5cccc(Cl)c5)c(Cl)c4)ncnc3s2)cc1	79.4%	68.4%	85.1%	59.9%	70.1%	63.3%	–	52.2%	47.5%	72.3%
O=[N+]([O-])c1ccc(-c2cc3c(Nc4ccc(Sc5nc6ccccc6s5)c(Cl)c4)ncnc3s2)cc1	46.7%	39.7%	28.6%	43.4%	48.2%	34.4%	–	34.6%	23.7%	-0.884% (active)
